USP17 inh: inhibitors of human USP17 deubiquitinase; Ubiquitin carboxyl-terminal hydrolase 17-like protein 5 (Homo sapiens), A8MUK1; purified USP17, Ub-rhodamine cleavage fluorescence, 3 h; inhibition, % at 50 µM; hit rate 6.5% among 47,000; AID 1645855, 2021
USP30 inh: inhibitors of human USP30 deubiquitinase; Ubiquitin carboxyl-terminal hydrolase 30 (Homo sapiens), Q70CQ3; purified USP30, Ub-rhodamine cleavage fluorescence; inhibition, % at 25 µM; hit rate 5.3% among 47,000; AID 1645860, 2021
Target sequence (Q70CQ3 whole entry, looked up): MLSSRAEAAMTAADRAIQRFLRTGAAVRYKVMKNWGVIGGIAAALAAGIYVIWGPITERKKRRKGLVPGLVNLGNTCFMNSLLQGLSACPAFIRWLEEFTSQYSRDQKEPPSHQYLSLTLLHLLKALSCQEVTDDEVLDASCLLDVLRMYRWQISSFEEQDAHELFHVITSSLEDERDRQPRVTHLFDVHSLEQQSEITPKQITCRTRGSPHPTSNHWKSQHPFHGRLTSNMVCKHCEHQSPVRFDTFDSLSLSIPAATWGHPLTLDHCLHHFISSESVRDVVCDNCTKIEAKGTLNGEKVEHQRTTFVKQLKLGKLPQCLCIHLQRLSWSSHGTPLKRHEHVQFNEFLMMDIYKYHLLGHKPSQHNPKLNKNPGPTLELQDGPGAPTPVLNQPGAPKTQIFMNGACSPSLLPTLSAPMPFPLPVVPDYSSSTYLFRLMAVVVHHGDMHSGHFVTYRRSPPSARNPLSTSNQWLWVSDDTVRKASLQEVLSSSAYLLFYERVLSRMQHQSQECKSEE
The depositor's hits bear a star. The list is not random: actives were taken first. Their share in the collection is about 9.6%. Cut-off read from the data, not from the text of the source: active = inhibition above about 30%; inactive = the rest.

How did CCOC(=O)c1noc2nc(C)n(Cc3nc(-c4ccc(OC)cc4)oc3C)c(=O)c12 do in these assays?
USP17 inh: 0.0; USP30 inh: -3.1

What do the screens show for `CCCOc1c(Br)cc(C(=O)Nc2ccccc2OC)cc1OC`?
USP17 inh: 16.3; USP30 inh: 10.3

Results for COc1ccc(Cl)cc1NC(=O)C1CN(C(=O)c2cc(C)on2)C1 ?
USP17 inh: -4.9; USP30 inh: -6.5

What do the screens show for `COc1ccccc1NC(=O)c1cc(S(=O)(=O)NC2CCCC(C)C2C)ccc1F` (stereo not drawn)?
USP17 inh: 2.6; USP30 inh: 19.5

How did Cc1cccc(C(C)C)c1NC(=O)Cn1c(COc2ccccc2)nc2ccccc21 do in these assays?
USP30 inh: 21.5

What do the screens show for `Cc1nc2ccccn2c1C1(O)C(=O)Nc2c(Cl)cc(Cl)cc21` (stereo not drawn)?
USP17 inh: 52.1*; USP30 inh: 23.6

What do the screens show for `O=C(Nc1ccc2c(c1)OCCCO2)c1cc(S(=O)(=O)N2CCCCC2)ccc1N1CCCC1`?
USP17 inh: 68.3*; USP30 inh: 78.4*

Results for CCc1ccc(NC(=O)c2cc(C(F)(F)F)n(C)n2)cc1 ?
USP17 inh: -0.1; USP30 inh: -15.9

How did COc1ccc(NC(=O)CSc2nccn(-c3ccc(F)c(F)c3)c2=O)cc1Cl do in these assays?
USP17 inh: 4.7; USP30 inh: -87.1

Results for COC(=O)c1c(C)[nH]c(C(=O)C(C)OC(=O)c2ccccc2OC)c1C (stereo not drawn) ?
USP17 inh: -4.6; USP30 inh: -16.0

What do the screens show for `Cc1nn(Cc2ccccc2)c2sc(C(=O)Nc3nc4ccccc4[nH]3)cc12`?
USP17 inh: 66.6*; USP30 inh: 44.3*

How did CC(C)c1cc(C(=O)N2CCOC(CCc3cc(=O)[nH]cn3)C2)on1 (stereo not drawn) do in these assays?
USP17 inh: 16.0; USP30 inh: 39.7*

How did COc1ccccc1NC(=O)c1ccc(Cn2nc(C)c(Cl)c2C)cc1 do in these assays?
USP17 inh: -6.2; USP30 inh: -10.1

Results for COc1ccc(CNC(=O)Cc2ccc3ccccc3c2)cc1OC ?
USP17 inh: -1.9; USP30 inh: 5.2

Results for O=C(COc1ccccc1)N1CCC(Nc2ncnc3c2CCC3)C1 (stereo not drawn) ?
USP17 inh: 3.3; USP30 inh: 8.5

Results for COc1ccc(CNC(=O)c2cc3ccccc3cc2OC)cc1OC ?
USP17 inh: -10.0; USP30 inh: -11.9

Results for N#Cc1ccc(NC(=O)COC(=O)c2ccccc2Nc2ccccc2)cc1 ?
USP17 inh: 34.1*; USP30 inh: 5.5

Results for Cc1cc(N2CCCC2c2nc(C)cc(-c3ncc[nH]3)n2)ncn1 (stereo not drawn) ?
USP17 inh: -12.2; USP30 inh: -5.1

What do the screens show for `Cc1ccc(CNC(=O)C2CCCN(c3cnc4nccnc4c3)C2)cc1` (stereo not drawn)?
USP17 inh: -138.5; USP30 inh: inactive

What do the screens show for `COc1ccc(-n2c(CN3CCC(C(N)=O)CC3)nc3ccc([N+](=O)[O-])cc3c2=O)c(OC)c1`?
USP17 inh: -3.1; USP30 inh: -64.8

How did Cc1ccc(N(CC(=O)NCc2ccncc2)S(=O)(=O)c2ccccc2)c(C)c1 do in these assays?
USP17 inh: 0.6; USP30 inh: 9.8

Results for CCc1nc(-c2c(C)cc(C)nc2NC(=O)c2ccccc2C)no1 ?
USP17 inh: 16.0; USP30 inh: 10.4

Results for COc1cc(O)c2c(=O)c3c(C)cc(O)c(Cl)c3oc2c1 ?
USP17 inh: 22.0; USP30 inh: 2.5

Results for COc1ccccc1NS(=O)(=O)c1cccc(NC(=O)CCc2nc3ccccc3s2)c1 ?
USP17 inh: 61.2*; USP30 inh: -124.5

Results for CC(C)c1cc2c(c(O)c1O)[C@@]13CCCC(C)(C)[C@@H]1C[C@@H]2OC3=O ?
USP17 inh: 73.5*; USP30 inh: 11.1

How did CC(C)(C)c1ccc(C(=O)NCc2cccnc2)s1 do in these assays?
USP30 inh: -8.3

How did O=S(=O)(c1ccc2c(c1)OCCO2)N1CCC(N2CCCCC2)CC1 do in these assays?
USP17 inh: 3.9; USP30 inh: -18.8

How did O=C(Cc1cccnc1)N1CCCC1(CO)Cc1ccccc1 (stereo not drawn) do in these assays?
USP17 inh: 16.1; USP30 inh: 15.3

Results for O=C(CCc1ccccc1)Nc1nnc(C2CC(=O)N(c3ccc(Cl)cc3)C2)s1 (stereo not drawn) ?
USP17 inh: 11.9; USP30 inh: 15.2

What do the screens show for `COc1ccc(CCNC(=O)c2cnn(-c3ccc(F)cc3)c2C2CCNCC2)c(OC)c1`?
USP17 inh: -38.5; USP30 inh: 13.7

How did COc1cccc(NC(=O)c2nc3c(s2)CCNCC3)c1 do in these assays?
USP17 inh: 8.2; USP30 inh: 17.8

Results for O=C(NCCc1c[nH]c2ccccc12)C(=O)Nc1cccc2ncccc12 ?
USP17 inh: 41.6*; USP30 inh: -28.9

Screening results from PubChem.
